These results are taken from PubChem BioAssay (NCATS).

Assay [1] in a line: Cell Proliferation Assay against the TMD8 Cell Line (AID 651645).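 Further: cells exposed to compound for 48 h before reading.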 The conditions noted are these: TMD8 DLBCL cell line proliferation/viability; at 46.1 µM (top of the series) unless noted. The essentials: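 TMD8 ABC DLBCL cells, 500 per well in phenol red-free RPMI with 5% FBS, were treated with compound by pin transfer and incubated 48 hours at 37C, 5% CO2. Viability was read by CellTiter-Glo luminescence, normalised to DMSO (100%) and 9.2 uM bortezomib (0%).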

A short description of assay [2]: Cell Proliferation Assay against the HBL1 Cell Line (AID 651646).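 Further: cells exposed to compound for 48 h before reading.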 The conditions noted are these: HBL1 DLBCL cells; at 46.1 µM (top of the series) unless noted. The method in brief: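 HBL1, 500 cells/well, RPMI no phenol red + 5% FBS; cpd pinned, 48 h 37C/5% CO2; CellTiter-Glo, 15 min RT, luminescence. % activity: DMSO = 100%, bortezomib 9.2 uM final = 0%.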
Assay [3] concerns the target Tyrosine-protein kinase Yes (Homo sapiens) (UniProt P07947). As to the kind of experiment: qHTS for small molecule inhibitors of Yes1 kinase: Primary Screen (AID 686947).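 Further: plate controls were DMSO with enzyme for no effect and no-enzyme DMSO wells for full effect; nearly all actives have a fitted effect of over 60% in size.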 The essentials:
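In this qHTS format, inhibition is expressed relative to DMSO controls with enzyme (maximum) and without enzyme (minimum). The 60 min room-temperature reaction uses 0.1 mM ATP, with ADP detected by luminescence.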
For orientation: qHTS replaces the single test concentration by a dilution series.

Assay [4] can be described thus: qHTS for small molecule inhibitors of Yes1 kinase: Counter Assay (AID 686950).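 Further: no kinase present so only ADP-Glo detection of a fixed ADP amount is tested; luminescence from ADP-Glo reporting ADP in a fixed ATP and ADP mixture; 0% = DMSO wells with ATP plus ADP and -100% = ATP-only wells without ADP.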 The method in brief: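 No kinase present; 0.08 mM ATP + 0.02 mM ADP in 50 mM Tris pH 7.5, 10 mM MgCl2, 150 mM NaCl, 1 mM DTT; 20 min compound preincubation, 60 min RT, ADP-Glo luminescence, normalized to ATP/ADP (max) and ATP-only (min).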
Assay [5] can be described thus: qHTS assay for small molecule activators of the p53 signaling pathway (AID 651743; active means well fitted activation curve with a large enough effect in the signal ratio, not every such curve was filed as active; the % refers to the signal ratio; further: % of control where 0% means no effect). The note with it: HCT-116 p53RE-bla, beta-lactamase FRET ratio, 16 h; activation: stronger effect = higher value. The method in brief: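 Reporter: beta-lactamase driven by p53 response elements, stably integrated in HCT-116 cells. Cells seeded at 4,000/well, 5 h preincubation, compound (DMSO) 16 h at 37 C; B/G FRET substrate 2 h RT; fluorescence intensity read.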

Assay [6] can be described thus: qHTS assay for small molecule activators of the nuclear factor-kappa B (NF-kB) signaling pathway (AID 651749; active means well fitted activation curve with a large enough effect in the signal ratio; the % refers to the signal ratio; further: % of control where 0% means no effect). The note with it: NF-kB-bla ME-180 cells, beta-lactamase FRET ratio, 16 h; stronger effect = higher value. The essentials:
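NF-kB-bla ME-180 cells, 2,000/well; 23 nL compound or DMSO pinned; 16 hr, 37C/5% CO2; beta-lactamase FRET read-out.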

Assay [7] is described as follows: qHTS assay for environmental chemicals that activate the Aryl hydrocarbon Receptor (AhR) signaling pathway (AID 651777). Further: % of control where 0% means no effect; nearly all actives have a fitted effect of over 15% in size. The conditions noted are these: 1A2-DRE human hepatoma cells, luciferase, 24 h; stronger effect = higher value. The essentials: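 AhR activation is scored as a rise in luciferase from a stable DRE–CYP1A2 promoter construct in human hepatoma cells. Treatment lasts 24 hr at 37 C; detection uses One-Glo after 30 min at room temperature.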

Assay [8] concerns the target Peroxisome proliferator-activated receptor alpha (Homo sapiens) (UniProt Q07869). As to the kind of experiment: qHTS assay for small molecule agonists of the peroxisome proliferator-activated receptor alpha (PPARalpha) signaling pathway (AID 651778). Further: potency means the concentration at half of the fitted maximal effect. On max response: % of control where 0% means no effect. The note with it: PathHunter PPARalpha complementation, chemiluminescence, 6 h; max response: stronger effect = higher value. The essentials: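 Enzyme-fragment complementation assay in which ligand-bound PPARalpha translocates and forms an active enzyme that generates chemiluminescence. Cells were plated overnight, exposed to compound for 6 hr at 37 C, and then given detection reagent for 60 min at room temperature.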

Assay [9] can be described thus: qHTS assay for small molecule agonists of the antioxidant response element (ARE) signaling pathway measured by Nrf2-dependant transcriptional activity - cell viability counter screen (AID 720653; active means well fitted curve in the direction sought with a large enough effect in the repeat runs; an effect the other way counts as inactive or inconclusive; further: on the % scale 0 is the no-effect control and ±100 the full control effect). The conditions noted are these: ARE-bla HepG2 viability, CellTiter-Glo ATP luminescence, 16 h; stronger effect = lower value. The essentials: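 ARE-bla HepG2 cells treated with compounds for 16 h at 37C; this counter screen measures viability as intracellular ATP by CellTiter-Glo luminescence after 30 min at room temperature.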

Assay [10] in a line: qHTS assay for small molecule agonists of the antioxidant response element (ARE) signaling pathway (AID 651741; active means well fitted activation curve with a large enough effect in the signal ratio; the % refers to the signal ratio; further: potency means the concentration at half of the fitted maximal effect; on activation: % of control where 0% means no effect). The method in brief:
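HepG2 ARE-bla reporter cells, 2,000/well; 5 h settle at 37 C/5% CO2; compound pin transfer (23 nL, DMSO); 16 h at 37 C; LiveBLAzer B/G FRET substrate, 2 h RT; fluorescence intensity read.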

The nature of assay [11]: qHTS assay for small molecule disruptors of the mitochondrial membrane potential - 1 hr assay (AID 651754; calls by dose curve; further: on the % scale 0 is the no-effect control and ±100 the full control effect; nearly all actives have a fitted effect of over 35% in size). The method in brief: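 In this qHTS format, a 1 hr compound treatment of HepG2 cells precedes Mito-MPS staining, and membrane potential is judged from aggregate (red) against monomer (green) fluorescence intensity.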
The nature of assay [12]: qHTS assay for small molecule disruptors of the mitochondrial membrane potential - 5 hr assay (AID 651755; calls by dose curve; further: on the % scale 0 is the no-effect control and ±100 the full control effect; nearly all actives have a fitted effect of over 40% in size). The essentials:
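Read-out: ratiometric Mito-MPS fluorescence, green monomer (ex 490/em 535) vs red mitochondrial aggregate (ex 540/em 590). HepG2 cells treated 5 hr at 37C before 30 min dye loading.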

The target of assay [13] is Tumor necrosis factor (Homo sapiens) (UniProt P01375). As to the kind of experiment: qHTS assay to identify small molecules that stimulate Tumor Necrosis Factor-alpha (TNF-alpha) secretion (AID 651757; active means well fitted curve in the direction sought with a large enough effect in the signal ratio; the % refers to the signal ratio; further: 0% is about no effect). The method in brief: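 Using 3000 THP-1 cells per well, compounds and controls were applied for 17 hrs at 37 C. Detection followed with two labeled anti-TNF-alpha antibodies (cryptate donor, XL665 acceptor) for 3 hr at room temperature, measured by TR-FRET.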
Tumor necrosis factor (Homo sapiens), sequence (P01375 whole entry, looked up): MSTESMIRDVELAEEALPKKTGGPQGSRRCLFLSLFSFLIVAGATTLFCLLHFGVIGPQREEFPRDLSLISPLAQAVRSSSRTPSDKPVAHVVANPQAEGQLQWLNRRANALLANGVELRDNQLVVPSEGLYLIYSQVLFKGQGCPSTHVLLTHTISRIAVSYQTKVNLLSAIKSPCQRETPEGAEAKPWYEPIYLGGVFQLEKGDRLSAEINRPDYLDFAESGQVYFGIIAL

The target in assay [14] is Nuclear receptor ROR-gamma (Homo sapiens) (UniProt P51449). As to the kind of experiment: qHTS assay for small molecule antagonists of the retinoid-related orphan receptor gamma (ROR-gamma) signaling pathway (AID 651802).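 Further: CHO cells with doxycycline-induced ROR-gamma expression; luciferase reporter luminescence driven by ROR response element; on the % scale 0 is the no-effect control and ±100 the full control effect; nearly all actives have a fitted effect of over 60% in size.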 The essentials:
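Doxycycline-induced reporter activity in engineered CHO cells (TET-inducible ROR, RORE-LUC) was measured by luminescence after 16hr compound exposure at 37C.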

Assay [15] can be described thus: qHTS assay for small molecule antagonists of the retinoid-related orphan receptor gamma (ROR-gamma) signaling pathway - cell viability counter screen (AID 720652; active means well fitted curve in the direction sought with a large enough effect in the repeat runs; an effect the other way counts as inactive or inconclusive;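 further: CHO reporter cells with doxycycline-induced ROR-gamma expression; compound exposure lasted 16 hr before ATP read; on the % scale 0 is the no-effect control and ±100 the full control effect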). The method in brief:
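ATP-based viability readout in the ROR-gamma reporter CHO cells after 16 hr compound exposure under doxycycline induction.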

Assay [16] can be described thus: qHTS assay to identify small molecules that stimulate interleukin-8 (IL-8) secretion (AID 651758; active means well fitted activation curve with a large enough effect in the signal ratio; the % refers to the signal ratio; further: potency means the concentration at half of the fitted maximal effect; on activation: 0% is about no effect). The essentials:
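Compounds are added to THP-1 cells (2000 per well) and left 16 hrs at 37 C. A labeled anti-IL-8 antibody pair is then added, and IL-8 secretion is measured by time-resolved FRET after 1-3 hrs at room temperature.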

A short description of assay [17]: Cell Proliferation Assay against the TMD8 Cell Line (Caspase readout at 16 hrs) (AID 651712).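 Further: 0% = DMSO and 100% = 9.2 µM bortezomib caspase activation.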 The essentials: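 Caspase-Glo luminescence after 16 h compound exposure of TMD8 cells, 37 °C, 5% CO2. Medium: RPMI without phenol red, 5% FBS. Normalisation: DMSO = 0%, bortezomib 9.2 uM final = 100%.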

Where “and” joins values, the source holds several entries; their conditions need not be identical. Equal entries are not always repeated. Records with an inconclusive call do not appear. Calls of active or inactive are those of the source. Unless noted, the call rests on the fitted dose curve; in most records, active means well fitted curve in the direction sought with a large enough effect; inconclusive means small, poorly fitted or top-dose-only effect, or another doubt; inactive means no such curve, though single readings can be large; an effect the other way counts as inactive or inconclusive. *1 amine or outer side, *2 acyl side, *3 side chain or, on linkers, in order; H or OH if unused. Where a SMILES comes first, the peptide text is derived from it. Bridges are numbered along the chain shown (N, C = ends). Roman numbers before positions name the chains, in order. [ ]: non-standard residue; d: D form. ξ: configuration not given here. Actinocin(9to1) = Cc1c2oc3c(C)ccc(C(=O)[*:1])c3nc-2c(C(=O)[*:2])c(N)c1=O; ξNMeV = CNC(C(=O)O)C(C)C; ξV = CC(C)C(N)C(=O)O; Sar = CNCC(=O)O

Tyrosine-protein kinase Yes (Homo sapiens), sequence (P07947 whole entry, looked up): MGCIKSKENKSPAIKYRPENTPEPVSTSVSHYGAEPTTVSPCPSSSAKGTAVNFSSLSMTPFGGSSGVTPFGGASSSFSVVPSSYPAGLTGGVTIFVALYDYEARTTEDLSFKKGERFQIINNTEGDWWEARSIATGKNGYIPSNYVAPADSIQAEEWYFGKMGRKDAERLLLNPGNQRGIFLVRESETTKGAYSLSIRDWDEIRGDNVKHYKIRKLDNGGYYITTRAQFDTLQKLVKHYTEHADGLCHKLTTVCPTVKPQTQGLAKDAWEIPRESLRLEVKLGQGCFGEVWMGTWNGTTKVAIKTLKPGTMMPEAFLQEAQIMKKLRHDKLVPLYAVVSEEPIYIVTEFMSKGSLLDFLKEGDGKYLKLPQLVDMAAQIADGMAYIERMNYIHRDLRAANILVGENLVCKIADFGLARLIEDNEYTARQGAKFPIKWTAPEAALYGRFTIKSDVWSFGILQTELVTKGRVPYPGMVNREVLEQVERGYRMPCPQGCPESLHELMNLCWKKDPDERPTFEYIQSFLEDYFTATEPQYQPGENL
Peroxisome proliferator-activated receptor alpha (Homo sapiens), sequence (Q07869 whole entry, looked up, the tested form may be a part): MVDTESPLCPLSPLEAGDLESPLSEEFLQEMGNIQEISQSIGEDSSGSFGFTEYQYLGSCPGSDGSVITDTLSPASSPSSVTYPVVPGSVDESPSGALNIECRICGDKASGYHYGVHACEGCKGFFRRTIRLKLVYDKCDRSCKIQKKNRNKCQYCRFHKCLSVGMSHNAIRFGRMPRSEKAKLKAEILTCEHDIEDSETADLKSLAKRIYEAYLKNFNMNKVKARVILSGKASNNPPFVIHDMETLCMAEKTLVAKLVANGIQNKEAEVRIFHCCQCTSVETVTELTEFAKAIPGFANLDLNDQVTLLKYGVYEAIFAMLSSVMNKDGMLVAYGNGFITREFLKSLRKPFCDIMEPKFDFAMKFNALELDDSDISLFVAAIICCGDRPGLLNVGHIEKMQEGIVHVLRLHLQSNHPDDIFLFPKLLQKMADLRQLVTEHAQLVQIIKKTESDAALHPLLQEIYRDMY
Nuclear receptor ROR-gamma (Homo sapiens), sequence (P51449 whole entry, looked up): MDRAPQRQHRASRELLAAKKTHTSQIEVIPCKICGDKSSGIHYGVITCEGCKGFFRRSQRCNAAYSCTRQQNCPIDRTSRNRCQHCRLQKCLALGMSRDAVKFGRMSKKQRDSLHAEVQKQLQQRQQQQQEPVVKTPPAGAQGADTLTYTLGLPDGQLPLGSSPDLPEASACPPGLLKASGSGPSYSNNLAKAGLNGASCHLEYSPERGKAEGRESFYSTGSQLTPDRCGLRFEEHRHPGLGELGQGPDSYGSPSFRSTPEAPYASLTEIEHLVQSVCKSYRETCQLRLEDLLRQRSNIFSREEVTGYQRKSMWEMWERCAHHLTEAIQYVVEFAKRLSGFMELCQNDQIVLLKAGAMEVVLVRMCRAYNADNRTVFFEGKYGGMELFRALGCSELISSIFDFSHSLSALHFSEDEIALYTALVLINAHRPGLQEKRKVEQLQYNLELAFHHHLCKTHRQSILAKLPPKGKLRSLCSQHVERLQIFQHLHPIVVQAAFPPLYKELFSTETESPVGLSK

As for `CC[C@@H](C(=O)O)C1CC[C@H](C)C([C@@H](C)[C@H](O)[C@H](C)C(=O)[C@H](CC)C2O[C@]3(C=C[C@@H](O)[C@]4(CC[C@@](C)(C5CC[C@](O)(CC)[C@H](C)O5)O4)O3)[C@H](C)C[C@@H]2C)O1` (stereo partly specified), in assay [1], the viability (% of control) came to 2.54%. The viability, percent of control in assay [2] was 11.4%. For the same compound, the Potency result in [3] was “inactive”. Also, the compound was called inactive in [4].
`CC1=CCC(C(C)(C)O)CC1` (stereo unspecified): the activation is -5.6% (inactive) in assay [5], -1.34% (inactive) in assay [6] and 0.596% (inactive) in [7]. Further, the max response is -2.04% (inactive) in [8] and 3.37% (inactive) in assay [9].
Turning to `Nc1ccn([C@H]2CS[C@@H](CO)O2)c(=O)n1`, the Potency result in [10] is “inactive”. In addition, the activation in assay [5] is -1.09% (inactive); in [6], -1.13% (inactive); in assay [7], 0.73% (inactive). The result in assay [11], in assay [12], in [13], in assay [14] and in assay [15] was inactive. In addition, the results for the max response in assay [8] and in [9] were -3.53% (inactive) and 4.54% (inactive), respectively.
Consider `CC1=C(/C=C/C(C)=C/C=C/C(C)=C/CO)C(C)(C)CCC1`, for which the Potency in assay [10] was 68.6 µM (active) and 42.2 µM (active); in assay [16], 37.6 µM (active). The activation in assay [5] is -4.27% (inactive) and -5.83% (inactive); in assay [6], -0.416% (inactive) and -2.98% (inactive); in assay [7], 1.25% (inactive) and 1.27% (inactive). In addition, the result in assay [11] and in assay [13] was inactive. In addition, the max response was -3.78% (inactive) and -1.63% (inactive) in assay [8]; -15.5% (inactive) and 5.78% (inactive) in assay [9].
As to `CCC1(Cc2ccc(N)cc2)CCC(=O)NC1=O` (stereo unspecified), in assay [1], the viability (% of control) stood at 97.8% [at 92.2 µM]. Further, in [2], the viability, percent of control was determined as 97.3% [at 92.2 µM]. Also, the Potency entry in [17] and in [3] was “inactive” in each case. For the same compound, the result in assay [4] was inactive.
For `COC(=O)C1=C(C)NC(C)=C(C(=O)OCCCN2CCC(c3ccccc3)(c3ccccc3)CC2)[C@H]1c1cccc([N+](=O)[O-])c1`, the viability (% of control) in [1] is 2.99%. Moreover, the viability, percent of control in assay [2] worked out at 1.4%. Further, the Potency result in assay [3] was “inactive”. In addition, the compound was called inactive in assay [4].
For the compound `O=S(=O)(O)O`, the Potency result in [10] and in assay [16] was “inactive” in each case. For the same compound, the outcome in assay [11], in assay [12], in [13] and in assay [15] was inactive. In [7], the activation is -0.349% (inactive) and 1.61% (inactive). The max response in [8] is -1.64% (inactive) and -3.82% (inactive); in assay [9], -6.94% (inactive) and 4.69% (inactive).
`Cc1c2oc3c(C)ccc(C(=O)N[C@@H]4C(=O)NC(C(C)C)C(=O)N5CCC[C@H]5C(=O)N(C)CC(=O)N(C)C(C(C)C)C(=O)O[C@@H]4C)c3nc-2c(C(=O)N[C@@H]2C(=O)NC(C(C)C)C(=O)N3CCC[C@H]3C(=O)N(C)CC(=O)N(C)C(C(C)C)C(=O)O[C@@H]2C)c(N)c1=O` (stereo partly specified) (I: T[ξV]P[Sar][ξNMeV] / II: T[ξV]P[Sar][ξNMeV]; ester I:1-I:C, II:1-II:C; linker I:N-II:N via Actinocin(9to1)): in assay [1], the viability (% of control) was found to be 3.49%. Also, the viability, percent of control in assay [2] is 21.5%. For the same compound, the Potency result in [3] is “inactive”. The result in assay [4] was inactive.
In the case of `CCCCCCCC/C=C\CCCCCCCC(=O)O`, the Potency entry in assay [10] and in assay [16] was “inactive” each time. Also, the activation is 0.394% (inactive) and 0.396% (inactive) in assay [5]; -1.87% (inactive) and 0.641% (inactive) in [7]. Besides, the compound was called inactive in [11], in assay [12], in assay [13] and in assay [15]. For the same compound, the Potency in [8] was 35.5 µM (active). Also, the max response in assay [9] is -10.5% (inactive) and 3.78% (inactive).
